Results as given in the supplement of paper PMC8183993.
Several values for one entry are separate records, joined by “and”; a condition that tells them apart may be missing. Equal values may be shown once. Where a name gives a salt, the structure may show the parent alone. ± gives the standard deviation of the averaged measurements. Whole data set: some 3,200 compounds, median “nuclei count (viability) relative to DMSO” near 99, cut for the lowest 2% near 16. The full list was thinned out, with the lowest values kept by preference.

These molecules were tested on U2OS (assay: nuclei count (viability) relative to DMSO (% of DMSO); higher = more viable cells). Conditions: 10 µM; 24 h.
Method: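 Primary image-based screen in U2OS cells: compounds at 10 uM for 24 h, then a 1 h o-propargyl-puromycin (OPP) pulse, click labelling, and high-throughput microscopy. Mean cytoplasmic OPP intensity and nuclei count were normalised to DMSO wells within each plate (DMSO = 100) and averaged over triplicate plates.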

Row | Compound | nuclei count
1 | CC(C)c1ccc(NC(=O)Cn2cnc3c2c(=O)n(C)c(=O)n3C)cc1 | 103
2 | COc1cc2c(NC3CCN(C(C)C)CC3)nc(N3CCC(F)(F)CC3)nc2cc1OCCCN1CCCC1 | 50.6
3 | C[C@@H]1CN(CCCn2c3ccccc3c3ccccc32)C[C@H](C)N1 [Rimcazole dihydrochloride] | 80
4 | CCN(CC)CCCC(C)Nc1ccnc2cc(Cl)ccc12 (stereo not given) [Chloroquine] | 96.6
5 | CCN(CC)CCCC(C)Nc1ccnc2cc(Cl)ccc12 (stereo not given) [Chloroquine diphosphate] | 103
6 | CCN(CC)CCCC(C)Nc1c2ccc(Cl)cc2nc2ccc(OC)cc12 (stereo not given) [Quinacrine dihydrochloride dihydrate] | 12.9
7 | CCN(CCO)CCCC(C)Nc1ccnc2cc(Cl)ccc12 (stereo not given) [Hydroxychloroquine] | 85.7
8 | CCN(CCO)CCCC(C)Nc1ccnc2cc(Cl)ccc12 (stereo not given) [Hydroxychloroquine sulfate] | 96.1
9 | CC1=CC(=O)C(C(C)C)=CC1=O [Thymoquinone] | 103
10 | COc1ccc(CCN(C)CCCOc2ccc(S(=O)(=O)c3c(C(C)C)n(C)c4ccccc34)cc2)cc1OC | 47.5
11 | C1CCC(C(CC2CCCCN2)C2CCCCC2)CC1 (stereo not given) [Perhexiline maleate] | 5.66
12 | COc1cc(-c2cn(C)c(=O)c3cnccc23)c(OC)cc1CN(C)C | 110
13 | Cc1ccc(-n2nc(C(C)(C)C)cc2NC(=O)Nc2ccc(OCCN3CCOCC3)c3ccccc23)cc1 [BIRB 796 (Doramapimod)] | 94.7
14 | COc1ccc(NC(=O)c2ccc(-c3ccc(-c4noc(C)n4)cc3C)cc2)cc1OCCN(C)C | 100
15 | C[n+]1cc2c3c(ccc2c2ccc4cc5c(cc4c21)OCO5)OCO3 [Sanguinarine chloride] | 12
16 | COc1ccc2cc3[n+](cc2c1OC)CCc1cc2c(cc1-3)OCO2 [Berberine HCl] | 98.6
17 | Cc1[nH]c2ccccc2c1C(Nc1ccccn1)c1ccc(Cl)cc1 (stereo not given) | 93.9
18 | CC[N+](C)(CC)CC(=O)Nc1c(C)cccc1C [N-Methyllidocaine iodide] | 98.4
19 | CC1=C(C(=O)OCCN(Cc2ccccc2)c2ccccc2)C(c2cccc([N+](=O)[O-])c2)C(P2(=O)OCC(C)(C)CO2)=C(C)N1 (stereo not given) [Efonidipine hydrochloride monoethanolate] | 99.9
20 | COc1cc(NC(C)CCCN)c2ncccc2c1 (stereo not given) [Primaquine diphosphate] | 15.7
21 | CCC(C)N(C)C(=O)c1cc2ccccc2c(-c2ccccc2Cl)n1 (stereo not given) | 106
22 | COC(=O)c1c(-c2cc(OC)c(OC)c(OC)c2)c2ccnc(OCc3ncccn3)c2c(=O)n1Cc1ccnc(C)c1 [T 0156 hydrochloride] | 107
23 | COc1cc2nccc(Oc3ccc(NC(=O)C4(C(=O)Nc5ccc(F)cc5)CC4)cc3)c2cc1OC [XL-184 free base (Cabozantinib)] | 51.5
24 | COc1cc2nccc(Oc3ccc(NC(=O)C4(C(=O)Nc5ccc(F)cc5)CC4)cc3)c2cc1OC [Cabozantinib malate] | 59
25 | COc1cc2c(Nc3ccc(NC(=O)c4ccccc4)cc3)ncnc2cc1OCCCN1CCOCC1 | 49.8 and 53.3

Row | Compound | nuclei count
26 | COc1cc2c(Oc3ccc(NC(=O)C4(C(=O)Nc5ccc(F)cc5)CC4)cc3F)ccnc2cc1OCCCN1CCOCC1 | 12
27 | O=C1c2c(O)cc(O)cc2OC(c2ccc(O)c(O)c2)C1O (stereo not given) [Taxifolin (Dihydroquercetin)] | 90.7
28 | O=C(O)c1ccc(O)c2ncccc12 | 99.5
29 | COc1ccc([C@@H]2CNC(=O)C2)cc1OC1CCCC1 [(R)-(-)-Rolipram] | 96.2
30 | CC[N+](CC)(CC)CC(=O)Nc1c(C)cccc1C [QX 314 chloride] | 104
31 | CC[N+](CC)(CC)CC(=O)Nc1c(C)cccc1C [QX-314 bromide] | 104
32 | CC[N+](CC)(CC)CC(=O)Nc1c(C)cccc1C [QX 314 bromide] | 97.5
33 | COc1ccc(CN(CCN(C)C)c2ccccn2)cc1 [Mepyramine maleate] | 104
34 | COc1ccc(CN(CCN(C)C)c2ccccn2)cc1 [Pyrilamine maleate] | 102
35 | CN(C)CCN(Cc1ccc(Cl)cc1)c1ccccn1 [Chloropyramine hydrochloride] | 105
36 | CCCCCCCCCCCCCCCC[N+](C)(C)CCN(Cc1ccc(OC)cc1)c1ncccn1 [Thonzonium bromide] | 12.1
37 | CC(=O)O[C@@H]1C[C@H]2C(C)(C)C(=O)C=C[C@]2(C)[C@H]2CC[C@@]3(C)[C@H](c4ccoc4)OC(=O)[C@H]4O[C@]43[C@@]21C [Gedunin] | 85.6
38 | COC1CCC(C(=O)c2ccc3nc4c(cc3c2)CCCO4)CC1 (stereo not given) | 96.5
39 | CCn1cc(-c2cccc(C(F)(F)F)c2)c2sc(C(=N)NC3CCS(=O)(=O)CC3)cc2c1=O | 91.5
40 | Cc1ccc(C(=O)N(CCCN)[C@@H](c2nc3cc(Cl)ccc3c(=O)n2Cc2ccccc2)C(C)C)cc1 | 9.23
41 | Cc1ccc(C(=O)N(CCCN)[C@@H](c2oc3cc(Cl)ccc3c(=O)c2Cc2ccccc2)C(C)C)cc1 | 20.5
42 | Fc1ccc(-c2nc3n(c2-c2ccncc2)CCS3)cc1 | 103
43 | C[C@H]1C[C@H]2[C@@H]3CCC4=CC(=O)C=C[C@]4(C)[C@H]3C(=O)C[C@]2(C)[C@@]1(O)C(=O)CO [Betapar (Meprednisone)] | 107
44 | C[C@H](CC[C@@H]1OC1(C)C)[C@H]1CC[C@H]2[C@@H]3CC=C4C[C@@H](O)CC[C@]4(C)[C@H]3CC[C@]12C [24(S),25-Epoxycholesterol] | 107
45 | Cc1c(NC(=O)OC[C@@H]2COCCN2)cn2ncnc(Nc3ccc4c(cnn4Cc4cccc(F)c4)c3)c12 | 100
46 | CC1(C)C(=O)NC2=C1C(=O)C(=O)c1ccccc12 | 40.5 and 19.2
47 | COc1ccc(NS(=O)(=O)c2sc3ccc(Cl)cc3c2C)cc1N1CCNCC1 | 98.3
48 | O=C(Nc1ccccc1)C12CC1C(=NO)c1ccccc1O2 (stereo not given) | 99.8
49 | Cc1cc(-c2ccccc2)nnc1NCCN1CCOCC1 [Minaprine dihydrochloride] | 102
50 | O=C1C(Cl)=C(NCCN2CCOCC2)C(=O)c2ncccc21 | 5.89

Row | Compound | nuclei count
51 | O=C(NCCN1CCOCC1)c1ccc(Cl)cc1 [Moclobemide] | 90.8
52 | CCN(CC)c1ccc(/C=N/NC(=O)c2ccc(O)cc2)cc1 | 89.4
53 | C[N+](C)(C)CC[N+]1(C)Cc2c(Cl)c(Cl)c(Cl)c(Cl)c2C1 [Chlorisondamine diiodide] | 90.8
54 | O=C(O)[C@H]1O[C@@H](Oc2cc3oc(-c4ccccc4)cc(=O)c3c(O)c2O)[C@H](O)[C@@H](O)[C@@H]1O [Baicalin] | 101
55 | c1cc2c3c(c1)c1c(n3CCNC2)CCCC1 [WAY 629 hydrochloride] | 94.2
56 | Cc1cc(O)c2c(c1)C(=O)c1cccc(O)c1C2=O [Chrysophanic acid (Chrysophanol)] | 92.5 ± 11
57 | CCN(CC)Cc1ccc2cc(COC(=O)Nc3ccc(C(=O)NO)cc3)ccc2c1 [ITF2357 (Givinostat)] | 14.7
58 | COc1ccc(Cn2ccc3ccc(C(=O)NO)cc32)cc1 | 101
59 | CC(C)[C@H](C(=O)Nc1ccc(C(=O)NO)cc1)c1ccccc1 | 29.3
60 | Nc1ncnc2c1ncn2[C@@H]1O[C@H](COP(=O)(O)OP(=O)(O)OP(=O)(O)O)[C@@H](O)[C@H]1O [ATP (Adenosine-Triphosphate)] | 106
61 | CCN(CC)CCNC(=O)c1c(C)[nH]c(/C=C2\C(=O)Nc3ccc(Cl)cc32)c1C | 79.9
62 | CCCS(=O)(=O)c1nc(NC2CC2)cc(-c2ccc3c(ccn3C3CC(C)(C)NC(C)(C)C3)c2)n1 | 8.4
63 | O=C(NC[C@H](O)CN1CCc2ccccc2C1)c1ccnc(NC2CCC2)c1 | 102
64 | Cc1ccc(/C=C2\CNC/C(=C\c3ccc(C)cc3)C2=O)cc1 | 7.58
65 | CC1(C)[C@@H](O[C@H]2O[C@H](C(=O)O)[C@@H](O)[C@H](O)[C@H]2O[C@@H]2O[C@H](C(=O)O)[C@@H](O)[C@H](O)[C@H]2O)CC[C@]2(C)[C@H]3C(=O)C=C4[C@@H]5C[C@@](C)(C(=O)O)CC[C@]5(C)CC[C@@]4(C)[C@]3(C)CC[C@@H]12 [Ammonium Glycyrrhizinate (AMGZ)] | 101
66 | CC1(C)[C@@H](O[C@H]2O[C@H](C(=O)O)[C@@H](O)[C@H](O)[C@H]2O[C@@H]2O[C@H](C(=O)O)[C@@H](O)[C@H](O)[C@H]2O)CC[C@]2(C)[C@H]3C(=O)C=C4[C@@H]5C[C@@](C)(C(=O)O)CC[C@]5(C)CC[C@@]4(C)[C@]3(C)CC[C@@H]12 [Glycyrrhizic acid] | 101
67 | CC(C)Cc1ccc(C(C)C(=O)NO)cc1 (stereo not given) [Ibuproxam] | 95.9
68 | CN(C)c1ccc(C(=C2C=CC(=[N+](C)C)C=C2)c2ccc(N(C)C)cc2)cc1 [Crystal violet] | 13
69 | CCOC(=O)Nc1cc(-c2ccc(C)c(NS(C)(=O)=O)c2)nn2c(C)nnc12 [Bromosporine] | 74.5
70 | CCCn1c(=O)c2[nH]c(-c3ccccc3)nc2n(CCC)c1=O [1,3-Dipropyl-8-phenylxanthine] | 98.9
71 | CC(C)C(=O)SCCCCCCC(=O)Nc1nc(-c2ccccc2)cs1 | 45.8
72 | CCOC(=O)c1cnc2c(cnn2CC)c1NN=C(C)C [Etazolate hydrochloride] | 106
73 | CN1CCCN(C(=O)c2cccc(-c3ccc(/C=C4/C(=O)Nc5ccc(Cl)cc54)o3)c2)CC1 | 6.22
74 | CN1CCN(C(=O)c2nc3ccc(Cl)cc3[nH]2)CC1 | 88.3
75 | Cc1[nH]c(/C=C2\C(=O)Nc3ccc(S(=O)(=O)N(C)c4cccc(Cl)c4)cc32)c(C)c1C(=O)N1CCN(C)CC1 | 52.4
